An excerpt weighted towards active compounds, which were near 1.5% of everything screened.
ABHD5 PLIN5 PPI = ABHD5-PLIN5 protein interaction inhibition; Q00G26+Q8WTS1; Split G. princeps luciferase complementation, luminescence, 4 h; inhibition, % at 4 µM; hit rate 0.78% among 360,000;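 active = inhibition above the mean inhibition across every tested compound plus 3 SD, cut at about 22% in these data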;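 note: 0% = DMSO only wells and the 100% control is not disclosed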
NTR1 agonist = activates human neurotensin receptor 1. P30989. NTR1-U2OS beta-arrestin-GFP spot imaging, agonist mode. activation, % at 20 µM. hit rate 0.17% among 330,000;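 active = activation at or above 40% of the spot to cytoplasm intensity ratio, with at least 20 cells analyzed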;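 note: 0% = DMSO without peptide and 100% = 100 nM NTR1 peptide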
TLR9-MyD88 block = blocks human TLR9 binding to MyD88; hit rate 0.21% among 340,000; Q9NR96+Q99836; inhibition, % at 4.98 µM; AID 504734; CHO BLA complementation TLR9-MyD88, CCF4 FRET ratio;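 active = inhibition above the mean over all tested compounds plus 3 SD, cut at about 21% in these data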;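 note: 0% = DMSO only wells and 100% = clavulanate BLA inhibitor control wells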
NOD2-RIPK2 inh = inhibitors of human NOD2-RIPK2 interaction; hit rate 0.38% among 360,000; CHO BLA complementation NOD2-RIPK2, CCF4 ratio; AID 624267; O43353; inhibition, % at 4.98 µM; in the data active = inhibition above about 21%;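 note: 0% = vehicle only and 100% = reference blocker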
TLR4-MyD88 BLA = inhibitors of human TLR4-MyD88 binding; O00206+Q99836; HeLa CL3-4 TLR4/MyD88 BLA complementation, FRET ratio; inhibition, % at 8.4 µM; hit rate 0.18% among 200,000; AID 861; in the data active = inhibition above about 25%;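 note: 0% = vehicle and 100% = reference inhibitor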
B2AR ag = human beta-2 adrenergic receptor agonism by FAP. P07550. Am2.2-beta2AR cells, FAP receptor internalization, flow cytometry. response, % (test concentration not listed). hit rate 0.43% among 340,000. AID 504454;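 active = response above a set limit, near 3 SD of response in nonfluorescent compounds, cut at about 42% in these data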
Beta2AR ag CP1 = activates human beta-2 adrenergic receptor; Am2.2-beta2AR cells, FAP surface receptor, flow cytometry; stronger effect = lower value; shares compounds with B2AR ag; percent response (surface receptor), % at 10 µM; hit rate 25% among 1,100; AID 540358;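 active = surface receptor percent response at or below 58%, roughly 3 SD from nonfluorescent compounds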
FAP fluor counter = flagged in Am2.2 fluorescence counterscreen for beta-2AR agonists | 1,100 tested, under 10 active | shares compounds with B2AR ag | Am2.2 cells, FAP fluorogen flow cytometry; stronger effect = lower value | calls only at 10 µM;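 active = percent response below a set limit in fluorescence channel 1 and below 50% in channel 8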
TLR9-MyD88 cf = TLR9-MyD88 interaction inhibition, confirmation; shares compounds with TLR9-MyD88 block; CHO TLR9/MyD88 BLA complementation, CCF4 FRET ratio; inhibition, % at 4.98 µM; hit rate 51% among 680; AID 540250;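 active = mean inhibition across three repeats above about 21% taken from the earlier screen, limit read from the data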;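 note: blue over green emission ratio reports constitutive TLR9 MyD88 association via BLA complementation; 0% = DMSO vehicle wells and 100% = clavulanate BLA inhibitor wells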
BLA counter-1 = beta-lactamase reporter inhibition, counter-screen artifact. shares compounds with TLR9-MyD88 block. CHO-BLA cells, CCF4 FRET ratio, BLA reporter. inhibition, % at 4.98 µM. hit rate 7% among 680. AID 540251;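 active = mean inhibition above a 50% cutoff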;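 note: counterscreen of TLR9-MyD88 hits on CMV-driven BLA in CHO-K1 cells; 0% = DMSO alone and 100% = clavulanate blocking BLA; higher means less blue over green ratio so more BLA blockade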
TLR9 CHO cytotox = counter-screen for TLR9-MyD88 inhibitors: cytotoxicity in CHO cells; luminescence; hit rate 39% among 680; shares compounds with TLR9-MyD88 block; inhibition, % at 4.98 µM; in the data active = inhibition above about 11%
ABHD5-PLIN5 conf = ABHD5-PLIN5 interaction inhibition, confirmed; inhibition, % at 4 µM; biochemical ABHD5-PLIN5 interaction, luminescence; shares compounds with ABHD5 PLIN5 PPI; hit rate 67% among 2,200; in the data active = inhibition above about 23%;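 note: 0% = DMSO vehicle wells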
HNF4 counter = HNF4 split-luciferase signal hit, counter-screen; AID 651674; hit rate 77% among 2,200; shares compounds with ABHD5 PLIN5 PPI; HNF4 dimerization, luminescence, biochemical; inhibition, % at 4 µM;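 active = mean inhibition across replicate wells exceeding the computed hit threshold, cut at about 13% in these data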;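 note: light from luciferase halves that rejoin when HNF4 fusion proteins dimerize; 0% = DMSO only wells and the 100% control is not given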
NOD2 RIPK2 conf = NOD2-RIPK2 interaction inhibition confirmed | inhibition, % at 4.98 µM | hit rate 70% among 1,200 | shares compounds with NOD2-RIPK2 inh | CHO cells, NOD2-RIPK2 BLA complementation, CCF4 FRET | AID 624370;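 active = mean inhibition across replicates above a set limit taken from the earlier primary screen, cut at about 21% in these data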;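 note: 0% = DMSO-only wells and the high end = clavulanate BLA-blocked wells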
BLA counter-2 = counter-screen for NOD2-RIPK2 interaction inhibitors: BLA reporter; CHO BLA reporter, CCF4 FRET ratio, counterscreen; shares compounds with NOD2-RIPK2 inh; AID 624371; hit rate 57% among 1,200; inhibition, % at 4.98 µM;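 active = mean inhibition above the low-control mean inhibition plus three low-control SD, cut at about 11% in these data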;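 note: 0% = DMSO only wells and 100% = clavulanate high control wells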
The depositor's hits bear a star.

How did C#CCN(C[C@@H]1[C@@H](OC(=O)NC2CC2)[C@@H](OC(=O)NC2CC2)CN(C(=O)OC(C)C)N1C(=O)OC(C)C)S(=O)(=O)c1ccc(C)cc1 do in these assays?
ABHD5 PLIN5 PPI: 3; TLR9-MyD88 block: -3; NOD2-RIPK2 inh: 5

Results for CCOC(=O)C1=C(C)NC(=S)NC1c1ccc(-c2ccc(Cl)cc2)o1 (centres undefined) ?
ABHD5 PLIN5 PPI: 15; NTR1 agonist: 2; TLR9-MyD88 block: -7; NOD2-RIPK2 inh: -8; TLR4-MyD88 BLA: -11; B2AR ag: -4

What do the screens show for `CCCCCCSc1cc(-c2nc3cnccn3c2NCCCC)ccc1OC`?
ABHD5 PLIN5 PPI: 3; NTR1 agonist: 3; TLR9-MyD88 block: 41*; NOD2-RIPK2 inh: 44*; B2AR ag: -28; TLR9-MyD88 cf: 26*; BLA counter-1: 29; TLR9 CHO cytotox: 14*; NOD2 RIPK2 conf: 40*; BLA counter-2: 52*

How did COc1cccc(-c2ccc(NC(=O)C3CCCN(Cc4cnn(C(C)C)c4)C3)cc2)c1 (centres undefined) do in these assays?
ABHD5 PLIN5 PPI: 19; NTR1 agonist: 6; TLR9-MyD88 block: -11; NOD2-RIPK2 inh: 1; B2AR ag: 23; Beta2AR ag CP1: 85; FAP fluor counter: inactive

Results for O=C1N=C(N2CCCC2)S/C1=C\c1cn[nH]c1-c1ccccc1 ?
NTR1 agonist: 2; TLR4-MyD88 BLA: -6

How did COc1ccccc1CNCC(O)Cn1c2ccccc2c2ccccc21 (centres undefined) do in these assays?
ABHD5 PLIN5 PPI: 35*; NTR1 agonist: 5; TLR9-MyD88 block: -1; NOD2-RIPK2 inh: -4; TLR4-MyD88 BLA: 2; B2AR ag: 55*; Beta2AR ag CP1: 111; FAP fluor counter: inactive; ABHD5-PLIN5 conf: 9; HNF4 counter: -2

How did Cc1ccc(CC#N)c(-c2c(CC#N)ccc(C)c2C)c1C do in these assays?
ABHD5 PLIN5 PPI: 2; TLR9-MyD88 block: -4; NOD2-RIPK2 inh: 4

Results for Nc1c(C(=O)Nc2ccc(S(=O)(=O)N3CCCC3)cc2)sc2nc3cc4c(cc3cc12)CCC4 ?
ABHD5 PLIN5 PPI: -7; TLR9-MyD88 block: 0; NOD2-RIPK2 inh: -1; TLR4-MyD88 BLA: 2; B2AR ag: -32

What do the screens show for `COc1ccc(C(CCNCc2ccc(F)cc2)c2ccc(F)cc2)cc1` (centres undefined)?
ABHD5 PLIN5 PPI: 8; NTR1 agonist: 18; TLR9-MyD88 block: 1; NOD2-RIPK2 inh: -11; TLR4-MyD88 BLA: 10; B2AR ag: 42; Beta2AR ag CP1: 104; FAP fluor counter: inactive

What do the screens show for `Cc1ccc(/C=C2/NC(=O)N(Cc3ccc(Br)cc3)C2=O)o1`?
ABHD5 PLIN5 PPI: 55*; NTR1 agonist: 0; TLR9-MyD88 block: 22*; NOD2-RIPK2 inh: 12; TLR4-MyD88 BLA: -4; B2AR ag: 6; TLR9-MyD88 cf: 2; BLA counter-1: 2; TLR9 CHO cytotox: 13*; ABHD5-PLIN5 conf: 63*; HNF4 counter: 93*

How did CC(NCc1ccc(OCc2ccc(Cl)cc2)cc1)C(O)c1ccccc1 (centres undefined) do in these assays?
ABHD5 PLIN5 PPI: 18; NTR1 agonist: 32; TLR9-MyD88 block: -2; NOD2-RIPK2 inh: 23*; TLR4-MyD88 BLA: 5; B2AR ag: 79*; Beta2AR ag CP1: 87; FAP fluor counter: inactive; NOD2 RIPK2 conf: 20; BLA counter-2: 9

Results for Cc1nn(-c2ccccn2)c2nc(-c3cccs3)cc(C(=O)NCc3ccco3)c12 ?
ABHD5 PLIN5 PPI: 35*; NTR1 agonist: 6; TLR9-MyD88 block: 18; NOD2-RIPK2 inh: 2; TLR4-MyD88 BLA: 12; B2AR ag: 43*; Beta2AR ag CP1: 73; FAP fluor counter: inactive; ABHD5-PLIN5 conf: 14; HNF4 counter: 15*

How did Cc1cc(N2CCN(C)CC2)ccc1NC(=O)c1c2c(nc3ccccc13)CCN(Cc1ccccc1)C2 do in these assays?
ABHD5 PLIN5 PPI: 8; NTR1 agonist: 20; TLR9-MyD88 block: -59; NOD2-RIPK2 inh: 34*; TLR4-MyD88 BLA: -16; B2AR ag: 51*; Beta2AR ag CP1: 11*; FAP fluor counter: active; NOD2 RIPK2 conf: 47*; BLA counter-2: 9

How did Clc1ccc(Cl)c(OCCCCNCc2ccccc2)c1 do in these assays?
ABHD5 PLIN5 PPI: 27*; NTR1 agonist: 2; TLR9-MyD88 block: 3; NOD2-RIPK2 inh: 10; TLR4-MyD88 BLA: -10; B2AR ag: 46*; Beta2AR ag CP1: 114; FAP fluor counter: inactive; ABHD5-PLIN5 conf: 5; HNF4 counter: 1

How did O=C1C=CC(=O)N1CCCCCCCCCCN1C(=O)C=CC1=O do in these assays?
ABHD5 PLIN5 PPI: 58*; TLR9-MyD88 block: 42*; NOD2-RIPK2 inh: 5; B2AR ag: 16; TLR9-MyD88 cf: 56*; BLA counter-1: 34; TLR9 CHO cytotox: 96*; ABHD5-PLIN5 conf: 68*; HNF4 counter: 106*

How did CCCNC(=O)c1nnsc1S(=O)(=O)c1ccc(Cl)cc1 do in these assays?
ABHD5 PLIN5 PPI: 77*; NTR1 agonist: 1; TLR9-MyD88 block: 35*; NOD2-RIPK2 inh: 84*; TLR4-MyD88 BLA: 18; B2AR ag: 81*; Beta2AR ag CP1: 55*; FAP fluor counter: inactive; TLR9-MyD88 cf: 37*; BLA counter-1: 9; TLR9 CHO cytotox: 99*; ABHD5-PLIN5 conf: 80*; HNF4 counter: 108*; NOD2 RIPK2 conf: 85*; BLA counter-2: 23*

How did CC(C)(C)OC(=O)N[C@@H](Cc1ccccc1)c1nnc(S(=O)(=O)Cc2cccc(F)c2)o1 do in these assays?
NTR1 agonist: 10; TLR4-MyD88 BLA: 11
